From PubChem BioAssay
Active and inactive are the calls of the source.

Assays:
[1] = system: Plasmodium falciparum Sir2 (PF13_0152, Sir2A); assay: pfSir2 binders on small-molecule microarrays, primary screen, biochemical, small-molecule microarray, 635 nm fluorescence (AID 1098); conditions: small-molecule microarray binding, fluorescence 635 nm; higher = more signal;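 also: score merges spot fluorescence intensity with its signal-to-noise ratio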
[2] = small-molecule microarray binders of probe aDKK1, primary screen, biochemical, biotinylated probe, 635/667 nm fluorescence (AID 1099); conditions: higher = more signal;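 also: score merges 667nm spot fluorescence with signal to noise across triplicate slides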
[3] = small-molecule microarray binders of probe aCHRDL2, primary screen, biochemical, biotinylated probe, 635/667 nm fluorescence (AID 1100); conditions: higher = more signal
[4] = splicing luciferase reporter signal modulators, primary screen, spliceosome inhibition project, cell-based, HEK293, splice +/- reporter (AID 1101); conditions: luminescence, 24 h, higher = more signal, called active from +8 up or from −8 down;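 also: HEK293 cells carrying a splicing-competent luciferase reporter gene; test concentration not given here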
[5] = target: Fibroblast growth factor 10 (Homo sapiens) (UniProt O15520); assay: FGF10 binders on small-molecule microarrays, primary screen, biochemical, small-molecule microarray, 635 nm fluorescence (AID 1102); conditions: FGF10 binding, fluorescence 635 nm, higher = more signal
Fibroblast growth factor 10 (Homo sapiens), sequence (O15520 whole entry, looked up): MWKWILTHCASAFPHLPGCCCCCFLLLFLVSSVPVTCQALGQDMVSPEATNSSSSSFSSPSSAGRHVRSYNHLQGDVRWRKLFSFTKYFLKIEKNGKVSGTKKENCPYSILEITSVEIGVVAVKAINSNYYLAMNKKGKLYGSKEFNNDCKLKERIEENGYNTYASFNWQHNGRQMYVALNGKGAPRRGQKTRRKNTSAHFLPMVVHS

[6] = system: glycogen synthase kinase-3 (GSK3A per assay name; protocol says GSK3B); assay: GSK3 binders on small-molecule microarrays, primary screen, biochemical, small-molecule microarray, 635 nm fluorescence, GSK3A (AID 1103); conditions: small-molecule microarray binding, fluorescence 635 nm; higher = more signal; also: the record names both GSK3A and GSK3B
[7] = target: Epidermal growth factor receptor (Homo sapiens) (UniProt P00533); assay: EGFR binders on small-molecule microarrays, primary screen, biochemical, small-molecule microarray, 635 nm fluorescence (AID 1104); conditions: EGFR binding, higher = more signal;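 also: score merges 667 nm emission intensity with spot signal to noise over triplicate slides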
Epidermal growth factor receptor (Homo sapiens), sequence (P00533 whole entry, looked up): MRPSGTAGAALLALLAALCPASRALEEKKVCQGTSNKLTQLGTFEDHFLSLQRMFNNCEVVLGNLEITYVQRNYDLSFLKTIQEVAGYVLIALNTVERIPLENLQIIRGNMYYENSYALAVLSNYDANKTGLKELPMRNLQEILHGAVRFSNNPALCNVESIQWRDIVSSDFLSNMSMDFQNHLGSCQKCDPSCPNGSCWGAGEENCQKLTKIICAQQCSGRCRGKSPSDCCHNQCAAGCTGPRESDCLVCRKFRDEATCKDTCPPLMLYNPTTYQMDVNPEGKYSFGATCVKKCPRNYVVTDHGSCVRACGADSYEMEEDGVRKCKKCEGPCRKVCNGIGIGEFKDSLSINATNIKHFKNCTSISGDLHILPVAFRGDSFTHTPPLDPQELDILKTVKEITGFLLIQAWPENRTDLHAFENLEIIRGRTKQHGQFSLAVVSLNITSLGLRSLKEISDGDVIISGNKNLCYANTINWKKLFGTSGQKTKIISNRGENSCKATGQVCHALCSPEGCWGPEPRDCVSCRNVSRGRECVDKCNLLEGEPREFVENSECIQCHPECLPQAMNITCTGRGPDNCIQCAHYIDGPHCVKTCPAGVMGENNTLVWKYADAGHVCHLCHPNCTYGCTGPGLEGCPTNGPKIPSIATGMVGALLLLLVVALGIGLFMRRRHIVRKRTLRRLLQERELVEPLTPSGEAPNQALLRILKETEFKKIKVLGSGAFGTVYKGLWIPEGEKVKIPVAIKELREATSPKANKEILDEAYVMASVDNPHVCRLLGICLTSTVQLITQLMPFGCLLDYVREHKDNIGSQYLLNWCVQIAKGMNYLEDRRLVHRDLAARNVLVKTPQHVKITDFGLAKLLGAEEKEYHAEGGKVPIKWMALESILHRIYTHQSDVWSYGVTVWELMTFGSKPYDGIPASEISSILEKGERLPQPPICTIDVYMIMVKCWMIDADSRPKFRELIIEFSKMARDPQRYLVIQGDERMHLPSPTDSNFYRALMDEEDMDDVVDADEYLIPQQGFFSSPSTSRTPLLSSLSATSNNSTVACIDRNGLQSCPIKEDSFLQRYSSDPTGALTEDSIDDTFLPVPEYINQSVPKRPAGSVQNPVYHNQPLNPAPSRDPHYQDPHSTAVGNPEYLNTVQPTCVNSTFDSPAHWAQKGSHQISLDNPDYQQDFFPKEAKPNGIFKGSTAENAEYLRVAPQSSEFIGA

[8] = target: Follistatin-related protein 3 (Homo sapiens) (UniProt O95633); assay: FSTL3 binders on small-molecule microarrays, primary screen, biochemical, small-molecule microarray, 635 nm fluorescence (AID 1105); conditions: FSTL3 binding, higher = more signal;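 also: score merges emission near 667 nm and signal to noise per printed spot across three slides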
Follistatin-related protein 3 (Homo sapiens), sequence (O95633 whole entry, looked up): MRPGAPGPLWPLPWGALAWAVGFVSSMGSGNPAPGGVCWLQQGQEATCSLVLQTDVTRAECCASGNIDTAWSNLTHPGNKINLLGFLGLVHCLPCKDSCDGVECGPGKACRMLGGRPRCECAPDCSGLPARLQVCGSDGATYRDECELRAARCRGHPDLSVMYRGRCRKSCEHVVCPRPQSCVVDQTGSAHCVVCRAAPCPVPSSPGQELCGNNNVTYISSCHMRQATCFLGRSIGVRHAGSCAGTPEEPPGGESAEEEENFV

[9] = target: Dickkopf-related protein 1 (Homo sapiens) (UniProt O94907); assay: DKK1 binders on small-molecule microarrays, primary screen, biochemical, small-molecule microarray, 635 nm fluorescence scan (AID 1106); conditions: DKK1 binding, higher = more signal;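 also: score merges emission near 667 nm with signal to noise over three replicate slides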
Dickkopf-related protein 1 (Homo sapiens), sequence (O94907 whole entry, looked up): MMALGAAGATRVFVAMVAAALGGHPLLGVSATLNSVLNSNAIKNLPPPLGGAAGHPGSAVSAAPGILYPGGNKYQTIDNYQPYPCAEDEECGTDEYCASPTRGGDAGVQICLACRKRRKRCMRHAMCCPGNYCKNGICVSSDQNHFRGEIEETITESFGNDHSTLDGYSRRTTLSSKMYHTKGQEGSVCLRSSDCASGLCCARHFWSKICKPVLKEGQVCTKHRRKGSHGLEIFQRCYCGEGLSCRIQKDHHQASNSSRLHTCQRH

[10] = system: Inhibin beta A chain (activin A); assay: INHBA (activin A) binders on microarrays, primary screen, biochemical, small-molecule microarray, 635 nm fluorescence scan (AID 1107); conditions: small-molecule microarray binding, higher = more signal;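 also: mouse activin A protein probed at 4.33 µg/mL on printed slides; score merges bound-protein fluorescence near 667 nm with spot signal-to-noise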
[11] = system: Human papillomavirus type 1a protein E7 (residues 44-93); assay: HPV1a E7 fragment binders on microarrays, primary screen, biochemical, small-molecule microarray, residues 44-93, 635 nm fluorescence (AID 1108); conditions: small-molecule microarray binding, fluorescence 635 nm; higher = more signal;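 also: E7 fragment applied at 1 µg/mL in TBST for 1 h at 4 C; score combines spot fluorescence with its signal to noise ratio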
[12] = modulators of HCV replicon luciferase signal, primary screen, HCV replication inhibitor project, Huh7 cells, luciferase reporter (AID 1109); conditions: 48 h, higher = more signal;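 also: huh7 hepatoma cells harbouring a luciferase neomycin HCV replicon reporter; luciferase luminescence as measure of HCV replicon replication; test concentration not given here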
[13] = target: Left-right determination factor 2 (Homo sapiens) (UniProt O00292); assay: LEFTY2 binders on small-molecule microarrays, primary screen, biochemical, small-molecule microarray, 635 nm fluorescence scan (AID 1110); conditions: LEFTY2 binding, higher = more signal
Left-right determination factor 2 (Homo sapiens), sequence (O00292 whole entry, looked up): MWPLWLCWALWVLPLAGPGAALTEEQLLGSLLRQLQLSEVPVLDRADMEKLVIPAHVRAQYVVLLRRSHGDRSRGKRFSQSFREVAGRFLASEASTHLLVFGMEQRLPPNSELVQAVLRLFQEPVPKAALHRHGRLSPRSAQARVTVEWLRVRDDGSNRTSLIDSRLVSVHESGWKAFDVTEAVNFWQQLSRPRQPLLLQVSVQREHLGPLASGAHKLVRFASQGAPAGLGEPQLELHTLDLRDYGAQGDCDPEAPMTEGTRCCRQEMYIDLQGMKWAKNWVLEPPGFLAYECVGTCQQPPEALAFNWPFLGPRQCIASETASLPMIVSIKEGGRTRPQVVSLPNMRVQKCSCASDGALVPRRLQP

[14] = target: Calmodulin-1 (Homo sapiens) (UniProt P0DP23); assay: CALM1 binders on microarrays, EGTA buffer, profiling panel, biochemical, small-molecule microarray, Cy5-labelled CALM1 (AID 1111); conditions: Cy5-CALM1 binding fluorescence, higher = more signal;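 also: labelled calmodulin applied in Tris saline Tween buffer holding calcium plus EGTA and DTT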
[15] = target: Calmodulin-1 (Homo sapiens) (UniProt P0DP23); assay: calcium-bound CALM1 binders on microarrays, profiling panel, artefact control for SMM control-protein annotation, biochemical, small-molecule microarray, Cy5-labelled CALM1, plus calcium (AID 1112); conditions: Cy5-CALM1 binding fluorescence, higher = more signal;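 also: score merges spot fluorescence with signal to noise from triplicate slides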
[16] = small-molecule microarray binders of probe aWnt5a, primary screen, biochemical, biotinylated probe, 635/667 nm fluorescence (AID 1113); conditions: higher = more signal;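 also: score merges 667 nm fluorescence intensity with signal-to-noise per printed feature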
[17] = small-molecule microarray binders of probe aShh, primary screen, biochemical, biotinylated probe, 635/667 nm fluorescence (AID 1114); conditions: higher = more signal;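 also: probe is biotin-labelled aShh protein from a stem cell growth factor screen; measures binding of labelled protein to compounds printed on the slide; score merges feature fluorescence at 667 nm with signal-to-noise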
[18] = small-molecule microarray binders of probe aNog, primary screen, biochemical, biotinylated probe, 635/667 nm fluorescence (AID 1115); conditions: higher = more signal;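 also: probe is biotinylated aNog protein used at 0.15 µg/mL for 1 h at 4 C; z-score combines 667 nm fluorescence of each spot with its signal to noise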
[19] = target: Torsin-1A-interacting protein 1 (Homo sapiens) (UniProt Q5JTV8); assay: LAP1 binders from COS7 cell lysate, primary screen, small-molecule microarray, 635/667 nm fluorescence (AID 1116); conditions: COS7-hLAP1 lysate binding, 635 nm fluorescence, higher = more signal
Torsin-1A-interacting protein 1 (Homo sapiens), sequence (Q5JTV8 whole entry, looked up): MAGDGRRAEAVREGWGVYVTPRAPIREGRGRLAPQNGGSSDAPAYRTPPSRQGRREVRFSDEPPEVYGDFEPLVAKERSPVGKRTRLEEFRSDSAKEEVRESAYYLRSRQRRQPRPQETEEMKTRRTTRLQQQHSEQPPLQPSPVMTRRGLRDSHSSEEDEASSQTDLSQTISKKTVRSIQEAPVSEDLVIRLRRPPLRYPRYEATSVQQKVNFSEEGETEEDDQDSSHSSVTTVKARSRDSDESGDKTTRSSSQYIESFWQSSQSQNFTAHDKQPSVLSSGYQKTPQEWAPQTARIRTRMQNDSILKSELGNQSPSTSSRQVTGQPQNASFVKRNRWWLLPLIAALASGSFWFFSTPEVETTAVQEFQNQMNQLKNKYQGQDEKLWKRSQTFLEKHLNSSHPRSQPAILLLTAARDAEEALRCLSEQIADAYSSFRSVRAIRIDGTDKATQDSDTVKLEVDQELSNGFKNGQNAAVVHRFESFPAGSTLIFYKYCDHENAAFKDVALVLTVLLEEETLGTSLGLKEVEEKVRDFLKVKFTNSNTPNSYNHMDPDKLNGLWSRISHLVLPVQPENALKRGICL

[20] = target: Alpha-bungarotoxin (Bungarus multicinctus) (UniProt P60615); assay: alpha-bungarotoxin binders on microarray, profiling panel, artefact control for SMM control protein annotation, biochemical, small-molecule microarray, Alexa647 label, 635/667 nm fluorescence (AID 1117); conditions: alpha-BTX-A647 binding fluorescence, higher = more signal
Alpha-bungarotoxin (Bungarus multicinctus), sequence (P60615 whole entry, looked up): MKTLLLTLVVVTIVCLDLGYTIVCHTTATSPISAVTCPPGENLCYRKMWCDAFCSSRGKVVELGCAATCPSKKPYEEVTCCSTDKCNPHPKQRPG

Row | SMILES | composite z-score [1] | composite z-score [2] | composite z-score [3] | z-score [4] | composite z-score [5] | composite z-score [6] | composite z-score [7] | composite z-score [8] | composite z-score [9] | composite z-score [10] | composite z-score [11] | z-score [12] | composite z-score [13] | composite z-score [14] | composite z-score [15] | composite z-score [16] | composite z-score [17] | composite z-score [18] | composite z-score [19] | composite z-score [20]
1 | CC(C)(C)OC(=O)CC[C@]1(C(=O)NCc2ccccc2)N=C(c2ccc(OCCCO)cc2)O[C@H]1c1ccccc1N=[N+]=[N-] | 1.02 | 1.36 | 1.35 | -2.19 (inactive) | 1.21 | 1.29 | -0.0113 | 1 | 0.496 | 0.947 | -0.385 | -0.5 | 0.478 | 2.14 | 0.756 | 0.17 | 0.57 | 1.11 | 1.63 | 2.77
2 | [N-]=[N+]=NCc1ccccc1C[C@@]1(C(=O)O)N=C(c2ccc(OCCCO)cc2)O[C@@H]1c1ccccc1 | 1.31 | 0.884 | 1.24 | -0.618 (inactive) | -0.0995 | -0.374 | -0.906 | -0.879 | -1.09 | 0.738 | 0.566 | -0.616 | -0.404 | 2.13 | 1.36 | -0.0799 | 0.0469 | 0.767 | 1.75 | 1.09
3 | C=C[C@H](OC)[C@@H](OC(=O)Nc1ccc(OC)cc1)c1ccc(OC)c(O)c1 | 0.29 | -0.387 | 0.703 | -1.48 (inactive) | -0.971 | -0.761 | -1.91 | -1.18 | -1.61 | -0.385 | -1.51 | 0.369 | -1.63 | -1.07 | -0.137 | -0.202 | 0.0062 | -0.358 | -0.557 | -2.08
4 | C#CCOc1ccc(C[C@H]2C(=O)O[C@H](Cc3ccccc3)[C@H](/C=C/C3CC3)N2CC#C)cc1 | 1.32 | -0.162 | -0.0338 | -1.18 (inactive) | -0.425 | -0.526 | -0.925 | -0.566 | -0.175 | 0.809 | -0.462 | -2.14 | -0.36 | -0.491 | -0.685 | -0.176 | -0.153 | -0.433 | 0.204 | 0.0192
5 | NCCCCCNC(=O)[C@H]1C[C@H]2C(=O)NCC(=O)N2[C@H]1c1ccc(O)cc1 | 1.02 | 0.154 | 0.212 | -0.25 (inactive) | 1.37 | 1.31 | 0.383 | 1.07 | 1.74 | 0.324 | 0.861 | 0.245 | 1.49 | 1.53 | 0.954 | -0.0981 | -0.206 | -0.216 | 0.712 | 2.71
6 | O=C(O)[C@H]1C[C@H]2C(=O)NCC(=O)N2[C@H]1c1cccc(OCCO)c1 | 1.69 | 0.809 | 0.725 | -0.387 (inactive) | 0.082 | 0.444 | 0.0343 | 0.778 | 0.552 | 1.5 | 0.22 | 3.1 | -0.166 | 0.338 | 0.921 | 0.291 | 0.0118 | 0.906 | 1.51 | 1.81
7 | CCCCC(=C=CC[C@@H](O)c1ccc(OCCO)cc1)C[C@@H](O)c1cc(Cl)cc(Cl)c1O | 0.157 | 0.279 | 0.577 | -2 (inactive) | 0.697 | -0.167 | -0.723 | -0.0492 | -0.344 | 0.588 | -0.258 | -1.99 | -0.0836 | 0.863 | 0.83 | -0.124 | -0.221 | 0.342 | 0.497 | 0.166
8 | C[N+](C)(C)CCCC[C@@H]1NC(=O)[C@@H]2C[C@H](C(=O)NCCCCCNC(=O)CS)[C@H](c3ccc(O)cc3)N2C1=O | 1.3 | -0.0611 | 0.346 | 4.12 (inactive) | 0.0481 | -0.638 | -0.849 | 0.0788 | 0.171 | 0.57 | -0.643 | -0.0298 | -0.739 | 0.21 | 0.669 | -0.191 | 0.138 | 0.208 | 2.19 | 1.12
9 | COc1ccc(C(=O)Nc2cccc(CN3C(=O)[C@@]4(O[C@@H](CCO)[C@H]([Si](C)(C)c5ccc(OC)cc5)[C@H]4C)c4ccccc43)c2)cc1 | 0.775 | 0.481 | 0.666 | 1.92 (inactive) | 0.0414 | 0.2 | -0.121 | 0.131 | 0.19 | 1.49 | 0.721 | -5.15 | -0.0057 | 1.08 | 1.03 | -0.0721 | -0.0146 | 0.0043 | 0.0777 | 0.689
10 | C=C(C1=CCN(S(=O)(=O)c2ccc(C)cc2)C1)[C@@H](OC(C)=O)[C@@H]1CCCN1S(=O)(=O)c1ccccc1[N+](=O)[O-] | 1.55 | -0.362 | -0.254 | -3.24 (inactive) | 0.0611 | -0.297 | -0.0578 | -0.114 | -0.239 | 1.2 | -0.38 | -4.62 | -0.0476 | -0.765 | -0.856 | -0.208 | 0.0469 | 0.353 | 0.156 | -1.48
11 | C=CC[C@@H](OC(=O)Nc1ccc(SC)cc1)c1ccc(OCCO)cc1 | 1.28 | 0.271 | 1.29 | -1.83 (inactive) | 0.0292 | -0.381 | -1.4 | -0.805 | -1.42 | -0.148 | -0.318 | 2.1 | -0.952 | -0.0326 | 0.835 | -0.208 | 0.358 | 0.133 | 1.01 | -0.68
